# In PubChem BioAssay AID2315 (National Center for Advancing Translational Sciences (NCATS), 2010):
# Several values for one entry are separate records, joined by “and”; a condition that tells them apart may be missing. Identical values can stand only once. In all, about 290,000 compounds went through this assay and about 27,000 (9.3%) were called active. Rule as the data show it: active = inhibition mostly above about 28% (no sharp cut-off); inactive = mostly below about 43%. Many of the other results were omitted from the sample, so actives are more common in it than they were.
# Assay: A qHTS for Small Molecule Inhibitors of Shiga Toxin; as to inhibition: 0% is about no effect
# Conditions: Vero cells, Shiga toxin protein synthesis inhibition reporter; at 38.7 µM, stronger effect = higher value
row,SMILES,inhibition
1,O=C(CN1C(=O)c2cccc3cccc1c23)Nc1ccccc1,-7.35% (inactive)
2,Cc1ccc2occ(/C=N/NC(=O)c3ccccc3C)c(=O)c2c1,9.81% (inactive)
3,Cc1nn(Cc2ccc(Cl)cc2)c(Cl)c1/C=N/NC(=O)c1cccnc1,-8.32% (inactive)
4,O=C(c1cccc([N+](=O)[O-])c1)N1CCN(Cc2ccccc2)CC1,-0.104% (inactive)
5,CC(C)Nc1ccc(-n2nc3ccccc3[n+]2[O-])cc1,38.2% (active)
6,CS(=O)(=O)c1ccc2nc(NC(=O)c3ccc(N4CCCC4=O)cc3)sc2c1,8.48% (inactive)
7,COc1cccc(CN(C)CC2CCCN(CCc3ccc(Cl)cc3)C2)c1OC (stereo not drawn),-3.67% (inactive)
8,CCOC(=O)c1cn[nH]c1NC(=S)Nc1ccccc1,57.1% (active)
9,CCn1c(SCC(=O)c2ccc3ccccc3c2)nnc1-c1cccs1,-3.35% (inactive)
10,O=C(Nc1ccc2oc(-c3ccccc3F)nc2c1)c1ccco1,85.3% (active)
11,CS(=O)(=O)c1ccc2nc(NC(=O)C3C4C=CC(C4)C3C(=O)O)sc2c1 (stereo not drawn),14.8% (inactive)
12,O=C(/C=C/c1ccc([N+](=O)[O-])o1)NNC(=O)c1ccc(F)cc1,120% (active)
13,O=C(c1cc(COc2cccc(C(F)(F)F)c2)on1)N1CCSCC1,26.5% (inactive)
14,CC(NC(=O)c1cc2cc(Cl)ccc2oc1=N)c1ccccc1 (stereo not drawn),23.9% (inactive)
15,Cc1cccc(C)c1OC(=O)CSc1nnc(-c2ccccc2)o1,-1.97% (inactive)
16,COC(=O)c1c(NC(=O)C(=O)N2CCCCC2)sc2c1CC(C)(C)OC2,-9.37% (inactive)
17,COc1ccc2[nH]c(=O)c(CN(Cc3cccnc3)S(=O)(=O)c3ccccc3F)cc2c1,-10.7% (inactive)
18,C=CCc1cccc2cc(C(=O)OCC)c(=O)oc12,2.24% (inactive)
19,Cc1ccc(C(=O)NCCNC(=O)c2cnccn2)cc1,3.15% (inactive)
20,NS(=O)(=O)c1ccc(CCNS(=O)(=O)c2cccc3cccnc23)cc1,-5.83% (inactive)
21,CC1CCN(CCCn2c(SCC(=O)NC3CCCC3)nc3ccccc3c2=O)CC1,17.3% (inactive)
22,O=C(CC1CCCCC1)NCc1ccccc1,107% (active)
23,CCc1ccccc1NC(=O)c1cc(-c2ccc3c(c2)OCO3)on1,25.8% (inactive)
24,Cc1cccc(NC(=S)N2CCC(c3nc4ccccc4s3)CC2)c1,-9.34% (inactive)
25,O=C(COC(=O)C1CCCCC1)Nc1ccc([N+](=O)[O-])cc1,30.9% (inactive)

row,SMILES,inhibition
1,CC1(c2ccc3ccccc3c2)NC(=O)N(CC(N)=O)C1=O (stereo not drawn),17.6% (inactive)
2,COc1cc(C(=O)NC2CCN(Cc3ccccc3)CC2)cc(Cl)c1OC(C)C,2.17% (inactive)
3,Cc1ccc(C(=O)Nc2ccc3c(c2)OCO3)cc1S(=O)(=O)N1CCCCC1,43.9% (inactive)
4,CSc1nccc(NC(=O)c2ccc(C(C)(C)C)cc2)n1,71.6% (active)
5,O=C(CCc1ccccc1)Nc1ncc([N+](=O)[O-])s1,85.8% (active)
6,Brc1ccccc1/C=N/Nc1nc2ccccc2o1,68.5% (active)
7,Cc1ccc(C)c(NC(=S)NNC(=O)c2csc(C)c2)c1,22.3% (active)
8,CCN(CC(=O)NCC(=O)Nc1cccc(C)c1C)Cc1ccccc1,-9.33% (inactive)
9,CCN(CC)Cc1c(C(=O)N/N=C/c2cccc(OCc3ccc(F)cc3)c2)nnn1-c1nonc1N,-1.06% (inactive)
10,Cc1c(Cl)c([N+](=O)[O-])nn1CC(=O)NCCCN1CCOCC1,-6.5% (inactive)
11,O=C(NCc1ccccn1)[C@]1(C(F)(F)F)C[C@H](CCc2ccccc2)CCCO1,-3.98% (inactive)
12,CCn1c(SCC(=O)Nc2ccc(Br)cc2)nc2sc3c(c2c1=O)CCN(C)C3,18.8% (inactive)
13,Cc1ncc(CC(=O)n2cc(C(=O)c3cc(Cl)ccc3O)cn2)s1,8.82% (inactive)
14,C/C(=N\NC(=O)CNC(=O)C(c1ccccc1)c1ccccc1)c1ccc(C)cc1,-1.4% (inactive)
15,COc1ccc(-c2cc(C(=O)NC(Cc3c[nH]c4ccccc34)C(=O)O)c(C)o2)cc1OC (stereo not drawn),29.3% (active)
16,COc1ccc(C2=Nc3cc(C)ccc3OC2)cc1,94% (active)
17,CCOC(=O)[C@H]1[C@H]2COc3cc(OC)ccc3[C@@H]2N2C(=O)N(c3ccc(Br)cc3)C(=O)[C@@]12C,-9.26% (inactive)
18,CCC1(CC)NC(=O)N(Cc2nc3ccccc3s2)C1=O,26.9% (active)
19,Brc1ccc(C2=NCCC(c3ccccc3)O2)cc1 (stereo not drawn),inactive
20,COc1ccc(CCNS(=O)(=O)c2cn(C)nc2C)cc1,16.1% (inactive)
21,COc1ccc(-c2nc3ccccc3c(=O)n2CCc2ccc(O)cc2)cc1,40.9% (inactive)
22,COc1ccc(N(C(=O)CNC(=O)c2ccco2)C(C(=O)NCC2CCCO2)c2ccccc2)cc1Cl (stereo not drawn),15.8% (inactive)
23,C=CCn1c(SCC(=O)NCC2CCCO2)nc2sc(C)c(C)c2c1=O (stereo not drawn),-9.53% (inactive)
24,COc1cc2ccccc2cc1C(=O)N(CCN(C)C)c1nc2c(F)cccc2s1,-10.4% (inactive)
25,O=C(Nc1nnc(SCc2c(Cl)cccc2Cl)s1)C1CCCO1 (stereo not drawn),86.4% (inactive)

row,SMILES,inhibition
1,Cc1ccc(NC(=S)NC(=O)/C=C/c2ccc(Cl)cc2)cc1,13% (inactive)
2,OC(c1nnc(-c2ccccc2)o1)c1cccs1 (stereo not drawn),111% (active)
3,O=C(NC(Cc1c[nH]c2ccccc12)C(=O)N/N=C/c1ccc(Br)cc1)c1cccs1 (stereo not drawn),-8.84% (inactive)
4,Cn1c(=O)c2c(nc(NCCc3ccccc3)n2Cc2ccccc2)n(C)c1=O,-11.5% (inactive)
5,COc1cccc2c(N/N=C/c3ccco3)cc(C)nc12,63.5% (inactive)
6,Cc1cccc(OC(C)C(=O)N2CCc3ccccc3C2)c1 (stereo not drawn),-13.5% (inactive)
7,COc1cc(N2CCCC2)c(OC)cc1/C=C(/C#N)c1cccc(Br)c1,-23.2% (inactive)
8,O=C(CN1CCN(CC(=O)Nc2ccc3c(c2)OCO3)CC1)Nc1ccc(F)cc1,-14.4% (inactive)
9,O=c1[nH]c(-c2cccs2)nc2ccccc12,32.8% (inactive)
10,O=C(O)CCCCCCCCc1cn(CN2C(=O)c3ccccc3C2=O)nn1,-8.38% (inactive)
11,O=C(CSc1n[nH]c(-c2cccnc2)n1)Nc1ccc(Cl)cc1,-4.36% (inactive)
12,Cc1nc(-c2ccc(Cl)cc2)sc1C1(C)CC(c2ccccc2F)=NO1 (stereo not drawn),42% (active)
13,C/C(=N/Nc1nc(-c2ccccc2)c(CC(=O)O)s1)c1ccccc1,68.4% (active)
14,Cc1cc2oc(=O)cc(CN3CCN(Cc4ccccc4)CC3)c2cc1C,-3.23% (inactive)
15,Cc1ccc(-n2cc(CN(C)Cc3nccn3C)c(-c3cccc(C)c3)n2)cc1,-6.37% (inactive)
16,Cc1ccc2nc(-c3ccncc3)cc(C(=O)Nc3ccc4c(c3)OCCO4)c2c1,9.13% (inactive)
17,COc1c(O)cc2oc(-c3ccc(O)c(O)c3)cc(=O)c2c1O,69.1% (active) and 69% (active)
18,CC(=O)c1ccc(N2CCN(C(=O)CCNC(=O)Cn3ccc4ccccc4c3=O)CC2)cc1,26.7% (inactive)
19,COCC1CCCN(Cc2cn[nH]c2-c2cc3ccccc3o2)C1 (stereo not drawn),56.9% (inactive)
20,S=C(NNC(=S)NC1CC2C=CC1C2)NC1CC2C=CC1C2 (stereo not drawn),18.6% (inactive)
21,COc1ccc(C(=O)c2c(C)c(CCC#N)n3ccccc23)c(OC)c1,-12.7% (inactive)
22,O=c1[nH]c(=O)n(Cc2ccco2)c2c1C(C(F)(F)F)(C(F)(F)F)N=C(c1ccco1)N2,58.8% (active)
23,CCC(=O)c1cc2c(cc1NC(=O)c1cccs1)OCCO2,-21.9% (inactive)
24,COc1ccccc1CNC(=O)C1CCN(S(=O)(=O)c2ccc3c(c2)OCCO3)CC1,-11.4% (inactive)
25,O=C(Nc1cccc(C(=O)N2CCCC2)c1)c1ccccc1,-3.28% (inactive)

row,SMILES,inhibition
1,CC(C)CCNC(=O)c1ccc2c(Cl)c3c(nc2c1)CCC3,70.3% (active)
2,CCN(CC)CCNCC(=O)Nc1ccc(Oc2ccccc2)cc1,3.13% (inactive)
3,N/C(Cc1ccc([N+](=O)[O-])cc1)=N\OC(=O)COc1ccc2ccccc2c1,12.2% (inactive)
4,COc1ccc2cc(C(=O)NCC3CCCO3)[nH]c2c1 (stereo not drawn),81.7% (active)
5,O=C(Nc1ccccc1N1CCCC1)c1ccc2ccccc2c1,58.1% (inactive)
6,COc1ccc(NC(=O)C2CCN(S(=O)(=O)c3ccc4[nH]c(=O)oc4c3)CC2)c(OC)c1,-2.15% (inactive)
7,Nc1nc(SCC(=O)Nc2cc(C(F)(F)F)ccc2Cl)[nH]c(=O)c1NC(=O)c1ccco1,-1.11% (inactive)
8,CCC(C)(C)NC(=O)CN(C(=O)CCC(=O)Nc1nccs1)c1ccc2c(c1)OCO2,-6.38% (inactive)
9,C[C@H](NC(=O)c1nc[nH]c1C(=O)NCC(=O)OC(C)(C)C)c1ccccc1,-2.69% (inactive)
10,CC(C)(C)NC(=O)CSC(=Nc1ccccc1F)NC#N,33.9% (active)
11,CCn1c(SCC(=O)c2ccc(Cl)s2)nnc1-c1cccs1,73.6% (active)
12,O=C(/C=C/c1cccs1)c1cc(Cl)ccc1OC(=O)N1CCOCC1,18.1% (inactive)
13,O=C(NCCN1CCOCC1)/C(=C/c1ccc(F)cc1)NC(=O)c1ccccc1,-6.87% (inactive)
14,COc1cc2cc(C(=O)N/N=C/c3cccc(OC)c3OC)[nH]c2cc1OC,3.08% (inactive)
15,CCC1(CC)NC(=O)N(CC(=O)OCC(=O)NC(=O)c2ccccc2)C1=O,19.1% (inactive)
16,O=C(O)c1cccc(N2C(=O)Nc3ccccc3N2O)c1,11.8% (inactive)
17,CC(C(=O)Nc1ccc(O)c(C(=O)O)c1)N1C(=O)/C(=C/c2cccs2)SC1=S (stereo not drawn),5.02% (inactive)
18,CS(=O)(=O)Nc1cccc(-c2cn3ccccc3n2)c1,87% (inactive)
19,CC[C@@H](C)[C@H](NC(=O)CCc1c(C)c2cc3c4c(oc3c(C)c2oc1=O)CCCC4)C(=O)O,22.3% (inactive)
20,C=CCn1c(SCc2c(C(=O)OC)sc(N)c2C(=O)OC)nnc1-c1ccc(Cl)cc1,-13.4% (inactive)
21,O=C(Cn1cnc2ccccc21)N/N=C/c1ccco1,15.9% (inactive)
22,CN(Cc1ccccc1)C(=O)c1ccc(COc2ccccc2)cc1,12.4% (inactive)
23,COc1cc(C(C)=O)ccc1OC(=O)CN1C(=O)c2ccccc2C1=O,-4.18% (inactive)
